Assay outcomes deposited in PubChem BioAssay by National Center for Advancing Translational Sciences (NCATS).
IL-1B inflam inh – inflammasome signaling inhibition, IL-1 beta readout | THP-1 LPS/ATP IL-1B secretion, AlphaLISA, 16 h; stronger effect = lower value | activity change, % at 57.5 µM | actives 4.7% (n = 360,000); in the data active = activity change below about -50%; inconclusive = mostly about -30% to -49%
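Secreted IL-1B measured by AlphaLISA bead assay after 16 h compound exposure of THP-1 cells; compounds (final up to 57.5 uM) added 1 h before LPS (250 ng/mL) and ATP (1.25 mM) stimulation; lower signal means less secretion.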
DT40 TDP1 no CPT – qHTS for Inhibitors of human tyrosyl-DNA phosphodiesterase 1 (TDP1): qHTS in cells in absence of CPT. AID 686978, 2013. actives 15% (n = 420,000). Potency, µM (doses to about 46.2 µM), without a hit: top-dose activity change, negative = growth inhibition, most hits filed as inhibitors. DT40 Tdp1-/- hTDP1 cells, no CPT, ATP luminescence, 48 h; also: potency is read from the fitted curve at half-maximal effect; nearly all actives have a fitted effect of over 55% in size
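DT40 Tdp1-/-;hTDP1 cells, no CPT (DMSO vehicle only), 400 cells/well; compounds pin-transferred; ≥48 hr, 37 °C; CellTiter-Glo 30 min RT dark, luminescence read.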
LDHA block – inhibitors of human lactate dehydrogenase A; activity change, % (values are at about 110 or 230 µM); AID 1347041; actives 0.15% (n = 480,000); purified LDHA, NADH/diaphorase-resazurin fluorescence; stronger effect = lower value; in the data active = activity change below about -30%; inconclusive = mostly about -25% to -30%;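 also: plate controls were DMSO wells for no effect and wells without enzyme for full effect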
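Human LDH5 (2 nM) was incubated with 0.06 mM NADH and 0.2 mM pyruvate for 5 min at room temperature in Tris pH 7.4. Remaining NADH was coupled through diaphorase/resazurin, and resorufin fluorescence was read at 0 and 20 min.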
RORg inh – inhibitors of mouse ROR gamma transcriptional activity; P51450; Drosophila S2 Gal4-RORgamma UAS-luciferase reporter, 20 h; Potency, µM (series often up to 53.6 µM), without a hit: top-dose activity change, negative = inhibition, most hits filed as inhibitors; actives 5.4% (n = 310,000); also: potency is read from the fitted curve at half-maximal effect; nearly all actives have a fitted effect of over 60% in size
Target sequence (P51450 whole entry, looked up, the tested form may be a part): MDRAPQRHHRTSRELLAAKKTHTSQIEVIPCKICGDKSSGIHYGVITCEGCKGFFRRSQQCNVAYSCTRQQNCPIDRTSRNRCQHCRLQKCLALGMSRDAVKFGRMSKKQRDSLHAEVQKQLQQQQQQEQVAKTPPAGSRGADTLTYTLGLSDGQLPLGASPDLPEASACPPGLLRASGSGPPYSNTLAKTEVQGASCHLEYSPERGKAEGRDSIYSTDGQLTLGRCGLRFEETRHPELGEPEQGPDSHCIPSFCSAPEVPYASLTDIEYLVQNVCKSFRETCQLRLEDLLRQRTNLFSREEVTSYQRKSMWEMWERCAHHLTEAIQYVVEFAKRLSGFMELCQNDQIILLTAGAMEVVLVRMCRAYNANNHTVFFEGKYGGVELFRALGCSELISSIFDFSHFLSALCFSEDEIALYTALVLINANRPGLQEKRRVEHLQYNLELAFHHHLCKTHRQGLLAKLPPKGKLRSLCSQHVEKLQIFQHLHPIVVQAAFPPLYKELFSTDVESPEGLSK
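Schneider cells (Drosophila), stable Gal4 DBD–ROR gamma + UAS-luc; 1 hr cmpd preincubation; Cu2+ induction 700 uM final; 20 hr ambient; luminescence.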
DT40 TDP1 CPT – DT40-hTDP1 cell growth loss with CPT; chicken DT40 Tdp1-/-;hTDP1 cells + 20 nM CPT, ATP luminescence, 48 h; Potency, µM (top dose mostly 46.2 µM), without a hit: top-dose activity change, negative = growth inhibition, most hits filed as inhibitors; actives 12% (n = 420,000); AID 686979; also: potency is read from the fitted curve at half-maximal effect; nearly all actives have a fitted effect of over 55% in size
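Chicken DT40 Tdp1-/- cells stably complemented with human TDP1 were seeded at 400 cells/well in medium containing 20 nM camptothecin, exposed to pin-transferred compounds, and grown at 37 °C for at least 48 hr. Viability was read as ATP luminescence.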
VP16 counter – Gal4-VP16 reporter inhibition counter-screen; Drosophila S2 Gal4-VP16 UAS-luciferase, luminescence, 20 h; Potency, µM (highest dose often 53.6 µM), without a hit: top-dose activity, negative = inhibition, actives largely listed as inhibitors; actives 3.5% (n = 310,000); AID 2546;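 also: Gal4-VP16 expression switched on by copper sulfate through the metallothionein promoter; potency is read from the fitted curve at half-maximal effect; nearly all actives have a fitted effect of over 50% in size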
Active calls of the source: *; ? = inconclusive; · = no result given. An excerpt weighted towards active compounds, which were near 18% of everything screened. Unless noted, calls follow the shape of the dose curve; as a rule, active = well fitted curve in the direction sought with a large enough effect; inconclusive = small, poorly fitted or top-dose-only effect, or another doubt; inactive = no such curve, though single readings can be large; an effect the other way counts as inactive or inconclusive. Unless noted, % is scaled to controls: 0 for no effect and ±100 for the full control effect.

SMILES	IL-1B inflam inh	DT40 TDP1 no CPT	LDHA block	RORg inh	DT40 TDP1 CPT	VP16 counter
Cc1ccc(NC(=O)N(Cc2ccco2)C(C)c2ccco2)cc1C (configuration not stated)	-1.3	23.1µM*	-5.2	29.6%	?	-7.6%
Cc1ccc(OCC(O)Cn2c3ccccc3c3ccccc32)cc1 (configuration not stated)	-84.2*	12.6µM*	6.2	11.3%	?	-22.3%
O=S(=O)(N1CCCCC1)N1CCCC(c2nc3ccccc3o2)C1 (configuration not stated)	·	·	8.5	·	·	·
Cc1ccc(S(=O)(=O)N2CCCCC2)cc1C(=O)Nc1ccc(N2CCOCC2)cc1	5.8	12.6µM*	-4.7	?	?	-10.7%
Cn1c(=O)oc2cc(S(=O)(=O)N3CCCC(C(=O)N4CCN(c5ccc(F)cc5)CC4)C3)ccc21 (configuration not stated)	·	4.11µM*	-4.0	·	7.31µM*	·
Fc1c(F)c(F)c(N/N=C/c2c[nH]c3ccccc23)c(F)c1F	-87.2*	?	2.8	-14.2%	?	-14.2%
O=C(CSc1ccc(Cl)cc1)Nc1cccc(-c2nc3ncccc3o2)c1	?	18.4µM*	-7.9	9.5%	?	0.5%
O=C(CNC(=O)c1cc(-c2cccs2)on1)NC1CC1	·	·	-2.1	·	·	·
COc1ccccc1CN(C)CC(=O)Nc1ccccc1-c1ccccc1	-82.0*	23.1µM*	0.0	2.2%	?	5.3%
O=C(CNS(=O)(=O)c1ccccc1)Nc1ccc(C(F)(F)F)cc1	-1.4	16.4µM*	-0.3	23.9%	16.4µM*	?
CCOC(=O)C(C#N)c1nc2ccccc2nc1N1CCCC1 (configuration not stated)	·	·	1.1	·	·	·
CCOc1ccc(Br)cc1S(=O)(=O)Nc1ccc(NC(=O)c2ccccc2C)cc1	-1.5	-11.7%	0.8	?	-14.1%	-0.3%
CCN1CCCC1CNC(=O)c1cc2c(C)nc3ccccc3c2o1 (configuration not stated)	·	-27.8%	1.2	-8.6%	-1.0%	-8.7%
Cc1cccc(NC(=O)CNC(=O)CCc2c(C)nc3c4ccccc4nn3c2C)c1C	·	·	3.7	·	·	·
CCN(CC)CCn1c2c(c(SCC(=O)Nc3cccc4ccccc34)nc1=O)CCC2	-89.6*	?	-0.2	·	-28.7%	·
Cc1nn(CCC(=O)Nc2cccc(C#N)c2)c(C)c1S(=O)(=O)N1CCCCC1	44.9	?	-3.3	-4.0%	?	-4.9%
O=C1N/C(=N/NC(=O)c2cccc3ccccc23)S/C1=C\c1ccccc1OCc1ccccc1	18.9	?	-12.4	0.631µM*	?	?
CCn1c(=O)c(=O)n(CC)c2cc(N3CCCCC3)c(NC(=O)c3ccc(C)cc3)cc21	·	·	-13.5	·	·	·
CN=C(NC)c1ccc([N+](=O)[O-])cc1	·	·	-11.6	·	·	·
Cc1ccc(-c2n[nH]c(=S)n2/N=C/c2cccs2)cc1	19.5	?	-5.0	5.01µM*	-29.7%	3.16µM*
C[C@@H](c1ccccc1)N1Cc2ccccc2Oc2cc(Br)ccc2S1(=O)=O	-7.8	-25.4%	-11.2	·	?	·
Nc1c(C(=O)Nc2ccc(F)cc2)sc2nc(-c3ccco3)ccc12	-4.5	?	1.4	-1.9%	?	-5.8%
COC(=O)c1cccc(NC(=S)NCc2ccco2)c1	-1.4	14.6µM*	0.3	?	16.4µM*	-18.0%
COC(=O)C1=C(N)Oc2cc(C)n(C)c(=O)c2C1c1ccc(Cl)cc1 (configuration not stated)	9.8	14.6µM*	4.0	-25.0%	?	4.6%
CCOc1ccc(NS(=O)(=O)c2ccc(C(=O)NNC(=O)c3ccccc3O)cc2)cc1	137.5	?	2.3	·	?	·
CC(C)C(=O)N1CCN(c2ccc(NC(=O)c3ccc(Br)o3)cc2)CC1	-11.7	-27.0%	-2.7	31.1%	?	17.7%
